Assay results from PubChem BioAssay (NCATS).
“And” between values parts separate entries of the source, which are not always exact repeats. Equal values may be shown once. Records with an inconclusive call do not appear. Entries that show only a call come without a potency. The source made the active and inactive calls. Unless noted, calls come from the whole dose curve; as a rule, active = well fitted curve in the direction sought with a large enough effect; inconclusive = small, poorly fitted or top-dose-only effect, or another doubt; inactive = no such curve, though single readings can be large; an effect the other way counts as inactive or inconclusive. Starred links: 1 amine or outer side, 2 acyl side, 3 side chain; linkers in the order of their positions; H or OH if unused. Positions of bridges follow the written chain, without caps; N, C: chain ends. Non-standard residues stand in square brackets, D forms with d. Residues, ends and D or L forms follow the SMILES beside them. Chains are numbered I, II in the order given. *: point of attachment. Actinocin(9to1) = Cc1c2oc3c(C)ccc(C(=O)[*:1])c3nc-2c(C(=O)[*:2])c(N)c1=O; NMeV = CN[CH](C(=O)O)C(C)C; Nva = CCC[C@H](N)C(=O)O; Cbz = O=C(OCc1ccccc1)*; Sar = CNCC(=O)O

Key:
[1] = Primary qHTS for inhibitors of nuclear receptor binding SET domain protein 2 (NSD2) in an isogenic RCH-ACV NSD2 p.E1099K mutant (9B) (AID 1645876); note: nearly all actives have a fitted effect of over 70% in size; note: potency is the fitted concentration of half-maximal effect
[2] = Primary qHTS for inhibitors of nuclear receptor binding SET domain protein 2 (NSD2) in an RCH-ACV wild type WT cells (2C) (AID 1645877); note: nearly all actives have a fitted effect of over 70% in size; note: potency is the fitted concentration of half-maximal effect
[3] = biological target: Glutathione peroxidase 1 (Homo sapiens) (UniProt P07203); experiment: Primary qHTS Assay for Inhibitors of Recombinant Selenoprotein Glutathione Peroxidase 1 (GPX1) (AID 1845191); note: nearly all actives have a fitted effect of over 65% in size
Chain of Glutathione peroxidase 1 (Homo sapiens) (P07203 whole entry, looked up): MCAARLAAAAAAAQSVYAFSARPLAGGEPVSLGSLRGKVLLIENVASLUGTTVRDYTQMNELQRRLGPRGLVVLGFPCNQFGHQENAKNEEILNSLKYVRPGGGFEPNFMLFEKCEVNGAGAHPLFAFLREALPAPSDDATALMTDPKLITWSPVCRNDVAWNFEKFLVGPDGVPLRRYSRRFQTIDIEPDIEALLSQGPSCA
In short: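 10 nM GPX1 + cpd, 30 min RT; start w/ 1 mM GSH, 0.5 mM cumene hydroperoxide, 0.5 mM NADPH, 100 nM GR, 0.01% BSA; buffer 50 mM Tris-HCl pH 7.5, 2 mM EDTA, 150 mM NaCl; Fl 340/450, 0 & 15 min.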

[4] = biological target: Phospholipid hydroperoxide glutathione peroxidase GPX4 (Homo sapiens) (UniProt P36969); experiment: Primary qHTS Assay for Inhibitors of Recombinant Selenoprotein Glutathione Peroxidase 4 (GPX4) (AID 1845192); note: nearly all actives have a fitted effect of over 65% in size; note: potency is the fitted concentration of half-maximal effect
Chain of Phospholipid hydroperoxide glutathione peroxidase GPX4 (Homo sapiens) (P36969 whole entry, looked up): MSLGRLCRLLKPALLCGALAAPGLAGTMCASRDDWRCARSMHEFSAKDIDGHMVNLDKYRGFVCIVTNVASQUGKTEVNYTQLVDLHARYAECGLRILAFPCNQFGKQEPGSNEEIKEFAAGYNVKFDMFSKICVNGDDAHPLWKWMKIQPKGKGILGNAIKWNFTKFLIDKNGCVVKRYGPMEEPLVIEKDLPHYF
In short: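 NADPH consumption, followed by fluorescence at 340/450 nm between 0 and 15 min, reports GPX4 activity via coupled glutathione reductase (100 nM). Enzyme 200 nM was pre-exposed to compound 30 min; 0.5 mM cumene hydroperoxide and 1 mM GSH served as substrates.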

[5] = biological target: Luciferin 4-monooxygenase (Photinus pyralis) (UniProt P08659); experiment: Primary firefly luciferase (FLuc) qHTS assay for identification of artifact compounds. (AID 1845220); note: nearly all actives have a fitted effect of over 60% in size
In short: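 FLuc 10 nM; luciferin 10 uM; ATP 10 uM; Tris-acetate pH 7.6, Mg-acetate 10 mM; 15 min RT preincubation; 5 min reaction; luminescence.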

[6] = Primary fluorescence-based thiol-reactive (MSTI) qHTS assay for identification of artifact compounds. (AID 1845221);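 note: thiol-reactive compounds lower the probe fluorescence signal; nearly all actives have a fitted effect of over 65% in size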
In short: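 MSTI probe at 4 uM final in 2% DMSO/PBS pH 7.4; compounds, 1 h at room temperature in dark. Fluorescence Ex/Em 525/598 nm, normalised to Acetyl-MSTI and MSTI, fitted to 4-parameter Hill.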

[7] = system: Nanoluciferase (engineered Oplophorus gracilirostris luciferase); experiment: Primary Nanoluciferase (NLuc) qHTS assay for identification of artifact compounds. (AID 1845222);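 note: NLuc secreted into diluted conditioned medium of S16 cells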
In short: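 NLuc from S16 cell medium (1:55) plus test compounds, 15 min, room temperature. Luminescence after Nano-Glo (1:100) addition, 5 min.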

[8] = biological target: Catechol O-methyltransferase (Homo sapiens) (UniProt P21964); experiment: Confirmatory Screen for Target Class Profiling of Small Molecule Inhibitors of Methyltransferases (AID 1745852; calls by dose curve; note: potency is the fitted concentration of half-maximal effect); conditions: MTase-Glo luminescence, SAH detection, recombinant enzyme; measured here: COMT max response; stronger effect = lower value
Chain of Catechol O-methyltransferase (Homo sapiens) (P21964 whole entry, looked up): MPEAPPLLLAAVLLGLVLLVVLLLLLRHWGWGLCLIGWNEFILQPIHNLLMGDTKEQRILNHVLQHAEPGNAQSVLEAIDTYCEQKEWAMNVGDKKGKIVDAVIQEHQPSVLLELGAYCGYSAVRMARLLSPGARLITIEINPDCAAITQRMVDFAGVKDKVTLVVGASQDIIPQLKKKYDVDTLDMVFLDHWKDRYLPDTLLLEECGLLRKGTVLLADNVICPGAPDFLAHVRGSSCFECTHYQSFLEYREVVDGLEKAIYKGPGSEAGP

[9] = biological target: Guanidinoacetate N-methyltransferase (Homo sapiens) (UniProt Q14353); experiment: as above; conditions: activity change, negative = inhibition: at 57.3 µM (top of the series)
[10] = biological target: Nicotinamide N-methyltransferase (Homo sapiens) (UniProt P40261); experiment: as above; conditions: MTase-Glo luminescence, SAH detection, recombinant enzyme; measured here: NNMT max response; stronger effect = lower value
Chain of Nicotinamide N-methyltransferase (Homo sapiens) (P40261 whole entry, looked up): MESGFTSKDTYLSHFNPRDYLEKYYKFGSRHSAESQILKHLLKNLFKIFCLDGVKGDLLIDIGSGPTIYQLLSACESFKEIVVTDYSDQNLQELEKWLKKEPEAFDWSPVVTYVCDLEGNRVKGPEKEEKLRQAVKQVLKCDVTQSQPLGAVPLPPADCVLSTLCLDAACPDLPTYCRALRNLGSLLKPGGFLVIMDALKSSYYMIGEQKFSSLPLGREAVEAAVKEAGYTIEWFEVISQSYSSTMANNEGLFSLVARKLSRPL

[11] = biological target: Phenylethanolamine N-methyltransferase (Homo sapiens) (UniProt P11086); experiment: as above; conditions: MTase-Glo luminescence, SAH detection, recombinant enzyme; measured here: PNMT max response; stronger effect = lower value
Chain of Phenylethanolamine N-methyltransferase (Homo sapiens) (P11086 whole entry, looked up): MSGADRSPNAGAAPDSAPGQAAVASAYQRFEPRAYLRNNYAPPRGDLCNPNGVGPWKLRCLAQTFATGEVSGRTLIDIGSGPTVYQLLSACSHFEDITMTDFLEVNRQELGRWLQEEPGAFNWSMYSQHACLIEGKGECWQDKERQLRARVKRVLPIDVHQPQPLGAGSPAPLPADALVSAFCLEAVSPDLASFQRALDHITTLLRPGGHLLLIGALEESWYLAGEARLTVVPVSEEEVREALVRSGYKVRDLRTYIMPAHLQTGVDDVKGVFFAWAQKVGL

CC(C)c1cnn2c(NCc3ccccc3)cc(NCCCCCCN)nc12
Potency [1]: 20.9 µM (active)
Potency [2]: 20.9 µM (active)
Potency [3]: inactive
Potency [4]: inactive

C[C@H]1[C@@H](OC(=O)CCC(=O)O)O[C@@H]2O[C@@]3(C)CC[C@@H]4[C@H](C)CC[C@@H]1[C@@]24OO3
Potency [1]: 1.86 µM (active)
Potency [2]: 1.48 µM (active)
Potency [3]: inactive
Potency [4]: inactive
Potency [5]: inactive
Potency [6]: inactive
outcome [7]: inactive

Cn1c(Nc2ccc(C(F)(F)F)cc2)nc2cc(Oc3ccnc(-c4ncc(C(F)(F)F)[nH]4)c3)ccc21
Potency [1]: 7.31 µM (active) and 5.25 µM (active)
Potency [2]: 8.2 µM (active) and 4.17 µM (active)
Potency [3]: inactive
Potency [4]: inactive

CS(=O)(=O)N1CCc2c(-c3cnc(N)nc3)nc(N3CCOCC3)nc21
Potency [1]: 920 nM (active) and 468 nM (active)
Potency [2]: 459 nM (active) and 468 nM (active)
Potency [3]: inactive
Potency [4]: inactive
Potency [5]: inactive
Potency [6]: inactive
outcome [7]: inactive

CCc1ccc(C(=O)Nc2cc(CN3CCN(C)CC3)cc(C(F)(F)F)c2)cc1C#Cc1cnc2ccnn2c1
Potency [1]: 5.78 µM (active) and 5.25 µM (active)
Potency [2]: 5.15 µM (active) and 4.17 µM (active)
Potency [3]: inactive
Potency [4]: inactive
Potency [5]: inactive
Potency [6]: inactive
outcome [7]: inactive

Nc1nc(=O)n([C@H]2C[C@H](O)[C@@H](CO)O2)cc1F
Potency [1]: 0.0118 µM (active)
Potency [2]: 0.0148 µM (active)
Potency [3]: inactive
Potency [4]: inactive

C[C@@H]1CC[C@@]2(OC1)OC1CC3C4CC=C5CC(O)CCC5(C)C4CCC3(C)C1[C@@H]2C (stereo partly drawn)
Potency [1]: inactive
Potency [2]: inactive
Potency [3]: inactive
Potency [4]: inactive

C[C@H](CCC(=O)O)[C@H]1CCC2C3C[C@H](O)[C@@H]4C[C@H](O)CC[C@]4(C)C3CC[C@@]21C (stereo partly drawn)
Potency [1]: inactive
Potency [2]: inactive
Potency [3]: inactive
Potency [4]: inactive

CCC[C@@H](C=O)NC(=O)[C@H](CC(C)C)NC(=O)[C@H](CC(C)C)NC(=O)OCc1ccccc1 (Cbz-Leu-Leu-[Nva]-aldehyde)
Potency [1]: 2.09 µM (active)
Potency [2]: 1.05 µM (active)
Potency [3]: inactive
Potency [4]: inactive

COc1cc(CCc2cc(NC(=O)c3ccc(N4C[C@@H](C)N[C@@H](C)C4)cc3)n[nH]2)cc(OC)c1
Potency [1]: 9.34 µM (active)
Potency [2]: 5.9 µM (active)
Potency [3]: inactive
Potency [4]: inactive
Potency [5]: inactive
Potency [6]: inactive

NC(=NCCCCCCN=C(N)N=C(N)Nc1ccc(Cl)cc1)N=C(N)Nc1ccc(Cl)cc1
Potency [1]: 4.17 µM (active)
Potency [2]: 5.25 µM (active)
Potency [3]: inactive
Potency [4]: inactive

CCCNS(=O)(=O)Nc1ncnc(OCCOc2ncc(Br)cn2)c1-c1ccc(Br)cc1
Potency [1]: 18.6 µM (active)
Potency [2]: 16.6 µM (active)
Potency [3]: inactive
Potency [4]: inactive

c1ccc(CNc2nc(NCc3ccccc3)c3ccccc3n2)cc1
Potency [1]: 5.9 µM (active)
Potency [2]: 5.9 µM (active)
Potency [3]: inactive
Potency [4]: inactive

CN(C)c1ccc2cc(C(=O)N[C@@H](CCCN=C(N)CCl)C(=O)NCc3ccccc3)ccc2c1
Potency [1]: inactive
Potency [2]: inactive
Potency [3]: inactive
Potency [4]: inactive

N#Cc1c(NC(=O)c2cccc3ccccc23)sc2c1CCCC2
Potency [1]: 0.263 µM (active)
Potency [2]: 0.263 µM (active)
Potency [3]: inactive
Potency [4]: inactive

O=C(Nc1cccc(Nc2ncc(Br)c(NCCc3cnc[nH]3)n2)c1)N1CCCC1
Potency [1]: 0.934 µM (active)
Potency [2]: 0.59 µM (active)
Potency [4]: inactive

CCCCCCCN(CC)CCCC(O)c1ccc(NS(C)(=O)=O)cc1 (stereo not drawn)
Potency [1]: inactive
Potency [2]: inactive
Potency [3]: inactive
Potency [4]: inactive

Cc1cc(Nc2ncc3c(n2)N(C)C(=O)N(c2cc(NC(=O)c4cccc(C(F)(F)F)c4)ccc2C)C3)n(C)n1
Potency [1]: 0.132 µM (active)
Potency [2]: 0.132 µM (active)
Potency [3]: inactive
Potency [4]: inactive

Cc1cnc(NC(=O)Nc2cc(Br)c(C)cc2OC[C@@H]2CNCCO2)cn1
Potency [1]: 1.05 µM (active)
Potency [2]: 0.934 µM (active)
Potency [3]: inactive
Potency [4]: inactive

Oc1ccc(-c2ccc(-c3cc(Nc4cccc(CNC5CC5)c4)n[nH]3)cc2)c(O)c1
Potency [1]: 1.48 µM (active)
Potency [2]: 1.86 µM (active)
Potency [3]: inactive
Potency [4]: inactive

Nc1ccc(C(=O)Nc2cccc(-c3nc(N4CCOCC4)c4oc5ncccc5c4n3)c2)cn1
Potency [1]: 1.15 µM (active) and 1.48 µM (active)
Potency [2]: 1.29 µM (active) and 1.05 µM (active)
Potency [3]: inactive
Potency [5]: inactive
Potency [6]: inactive
outcome [7]: inactive

CC(Oc1ccc(O)cc1)(P(=O)(O)O)P(=O)(O)O
Potency [1]: inactive
Potency [2]: inactive
Potency [3]: inactive
Potency [4]: inactive

C[C@@H](Cc1cc2c(c(C(N)=O)c1)N(CCCO)CC2)NCCOc1ccccc1OCC(F)(F)F
Potency [1]: inactive
Potency [2]: inactive
Potency [3]: inactive
Potency [4]: inactive
Potency [5]: inactive
Potency [6]: inactive
outcome [7]: inactive

COc1cc([C@@H]2c3cc4c(cc3[C@H](O)[C@H]3COC(=O)[C@@H]23)OCO4)cc(OC)c1OC
Potency [1]: 0.662 µM (active)
Potency [2]: 0.417 µM (active)
Potency [3]: inactive
Potency [4]: inactive

COc1cc2c(cc1OC)[C@@H]1C(=O)c3ccc4c(c3O[C@@H]1CO2)C=CC(C)(C)O4
Potency [1]: 16.4 µM (active) and 1.86 µM (active)
Potency [2]: 18.4 µM (active) and 5.9 µM (active)
Potency [3]: inactive
Potency [4]: inactive

CN1C(C(=O)Nc2ccccn2)=C(O)c2sc(Cl)cc2S1(=O)=O
Potency [1]: inactive
Potency [2]: inactive
Potency [3]: inactive
Potency [4]: inactive

NC(=O)Nc1cc(-c2ccc(CN3CCOCC3)cc2)sc1C(N)=O
Potency [1]: 0.662 µM (active)
Potency [2]: 0.372 µM (active)
Potency [3]: inactive
Potency [4]: inactive

CC(C(C)N1CC(=O)NC(=O)C1)N1CC(=O)NC(=O)C1 (stereo not drawn)
Potency [1]: 5.25 µM (active)
Potency [2]: 3.32 µM (active)
Potency [3]: inactive
Potency [4]: inactive

CC(=O)OC[C@@H]1O[C@@H](n2ccc(=O)[nH]c2=O)[C@H](OC(C)=O)[C@H]1OC(C)=O
Potency [1]: inactive
Potency [2]: inactive
Potency [3]: inactive
Potency [4]: inactive

O=[N+]([O-])c1cn2c(n1)OC[C@@H](OCc1ccc(OC(F)(F)F)cc1)C2
Potency [1]: inactive
Potency [2]: inactive
Potency [3]: inactive
Potency [4]: inactive

C[N+](C)([O-])CCNc1ccc(NCC[N+](C)(C)[O-])c2c1C(=O)c1c(O)ccc(O)c1C2=O
Potency [1]: 0.0525 µM (active)
Potency [2]: 0.0372 µM (active)
Potency [3]: inactive
Potency [4]: inactive

N#Cc1cc(NC(=O)Nc2nnc(-c3ccncc3)s2)ccc1-c1cn[nH]c1
Potency [1]: inactive
Potency [2]: inactive
Potency [3]: inactive
Potency [4]: inactive

Cc1c2oc3c(C)ccc(C(=O)NC4C(=O)NC(C(C)C)C(=O)N5CCCC5C(=O)N(C)CC(=O)N(C)C(C(C)C)C(=O)OC4C)c3nc-2c(C(=O)NC2C(=O)NC(C(C)C)C(=O)N3CCCC3C(=O)N(C)CC(=O)N(C)C(C(C)C)C(=O)OC2C)c(N)c1=O (stereo not drawn) (I: TVP[Sar][NMeV] / II: TVP[Sar][NMeV]; ester I:1-I:C, II:1-II:C; linker I:N-II:N via Actinocin(9to1); configuration not given here)
Potency [1]: 0.0014 µM (active)
Potency [2]: 0.0006 µM (active)
Potency [3]: inactive
Potency [4]: inactive

CN(C)CCN1C(=O)c2cccc3cc(N)cc(c23)C1=O
Potency [1]: 5.25 µM (active)
Potency [2]: 4.17 µM (active)
Potency [3]: inactive
Potency [4]: inactive

CCC(C(=O)O)C1CCC(C)C(C(C)C(O)C(C)C(=O)C(CC)C2OC3(C=CC(O)[C@@]4(CC[C@](C)(C5CC[C@@](O)(CC)C(C)O5)O4)O3)C(C)CC2C)O1 (stereo partly drawn)
Potency [1]: 0.468 µM (active)
Potency [2]: 0.417 µM (active)
Potency [3]: inactive
Potency [4]: inactive

CC(C=CC=C(C)C=CC1=C(C)CCCC1(C)C)=CC=CC=C(C)C=CC=C(C)C=CC1=C(C)CCCC1(C)C
outcome [3]: inactive [at 0.4 µM]
outcome [4]: inactive [at 0.409 µM]

O=c1ccn([C@@H]2O[C@H](CO)[C@H](O)[C@@H]2F)c(=O)[nH]1
Potency [3]: inactive
Potency [4]: inactive

COc1cc2c(Nc3ccc(Cl)c(Cl)c3F)ncnc2cc1OCC1C[C@@H]2CN(C)C[C@H]2C1
activity [8]: -71.6%
Potency [9]: 21500 nM (active)
activity [10]: -56.2%
activity [11]: -68.7%

COc1cc(OC)c(NC(=O)Nc2cc(C)on2)cc1Cl
Potency [3]: inactive

C=C[C@@H]1CN2CCC1C[C@H]2[C@H](O)c1ccnc2ccc(OC)cc12 (stereo partly drawn)
Potency [3]: inactive

Cc1ccc2nc(NCCN)c3ncc(C)n3c2c1
Potency [1]: 9.2 µM (active) and 4.68 µM (active)
Potency [2]: 9.2 µM (active) and 3.72 µM (active)
Potency [4]: 22700 nM (active)
